Experimental data from publication PMC12040169 (PLOS Biology, 2025).

Test system: T1, C. trachomatis L2/434/Bu expressing GFP (CTL2-GFP)
T1 construct: L2/434/Bu GFP intracellular growth in HeLa cells
Parameters: species or system HeLa; C. trachomatis total inclusion area by high-content imaging, normalised to DMSO
Settings: total inclusion area; 28.5 h, 10 µM; inhibitor
From the text: We screened a library of 36,785 small molecules displaying drug-like properties and covering a wide chemical space (Fig 1A and S2A Data). In this process, we also complemented the assay described above with an imaging-based readout (Fig 1B). After measurements of bulk GFP and resorufin fluorescence, cells were fixed, stained with the DNA dye Hoechst, and imaged at a high-content imaging platform to detect chlamydial inclusions (GFP) and host cell nuclei (Hoechst). The total area and number of inclusions in individual wells and the number of nuclei then served as additional proxies for chlamydial growth and host cell viability. […] MICs were calculated as described above.

| Structure (SMILES) | % of control remaining |
| --- | --- |
| O=C(c1cccc(S(=O)(=O)F)c1)N1CCCCC1 [CBK074224] | 0.8769 |
| CCOC(=O)CC(C)(O)P(=O)(OC)OC (stereo not drawn) [CBK261287] | 1.025 |
| S=P(Oc1ccccc1)(Oc1ccccc1)Oc1ccccc1 [CBK260987] | 0.9936 |
